Among the data in PubChem BioAssay (NCI) are growth values, retold here.

The panel holds about 83,000 compounds, 20% with a hit somewhere; the sample as a whole holds those more often.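 Single-dose data. Exposure time 48 hours. Values below 10 considered active.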 Unmarked numbers belong to inactive results. Calls of active or inactive are those of the source.

Among the test systems are NCI-H23 lung; NCI-H322M lung; HOP-62 NSCLC; NCI-H460 lung; HOP-92 NSCLC; NCI-H522 lung; A549/ATCC NSCLC; 786-0 renal; DU-145 prostate; K-562 leukemia; MALME-3M melanoma; MDA-MB-231 breast; RXF 393 renal; SF-268 CNS; SF-295 CNS; SF-539 CNS; UACC-257 melanoma; M14 melanoma; HCT-15 colon; COLO 205 colon.
What all share (assay): NCI-60 one-dose screen, 48 h (100 = growth as untreated, 0 = no growth, -100 = all killed)
Common to all, as to conditions: 10 µM unless noted

Take `O=C(NCc1ccccc1)C1CN(c2ccc(Cl)cc2)N(c2ccc(Cl)cc2)C1=O` (centres undefined): the growth is 94% with NCI-H23 lung; 95.8% in the assay with NCI-H322M lung; 74.6% with HOP-62 NSCLC; 85.6% with NCI-H460 lung; 86.5% in the assay with HOP-92 NSCLC; 65.6% with NCI-H522 lung. The growth in the assay on A549/ATCC NSCLC was 69.6%; in the assay with 786-0 renal, 99.3%; in the assay with DU-145 prostate, 97.5%; in the assay with K-562 leukemia it was 35.1%; in the assay with MALME-3M melanoma, 73.8%; in the assay with MDA-MB-231 breast it was 91.3%. The growth in the assay with RXF 393 renal is 81.1%; with SF-268 CNS, 82.4%; with SF-295 CNS, 76.3%; with SF-539 CNS it was 93.4%; in the assay on UACC-257 melanoma, 79.4%; in the assay with M14 melanoma, 74.9%. In the assay on HCT-15 colon, the growth is 59.5%.
Take `COc1cc2nc(NC3CCCC3)nc(NC3CCN(C(C)C)CC3)c2cc1OC`: the growth was 88.7% in the assay on NCI-H23 lung; 100% in the assay on NCI-H322M lung; 89.3% with HOP-62 NSCLC; 71.8% in the assay with NCI-H460 lung; 47.8% with HOP-92 NSCLC; 62.6% with NCI-H522 lung. Also, the growth with A549/ATCC NSCLC was 75.7%; with 786-0 renal, 80.7%; with DU-145 prostate, 74.8%; in the assay with K-562 leukemia, -4.9% (active); in the assay on MALME-3M melanoma, 76.4%; in the assay on MDA-MB-231 breast, 24.8%. Also, the growth in the assay on RXF 393 renal is 18%; in the assay on SF-268 CNS, 88.7%; in the assay on SF-295 CNS, 96.5%; in the assay on SF-539 CNS, 59.6%; with UACC-257 melanoma, 79.9%; in the assay with M14 melanoma, -80.4% (active). The growth with HCT-15 colon is 79.2%.
Regarding `CNCCNc1nc2ccccc2c2c(=O)c3cccc(C)c3sc12`, the growth is 58.2% with NCI-H23 lung; 40.9% in the assay with NCI-H322M lung; 25.6% in the assay with HOP-62 NSCLC; 9.45% (active) in the assay with NCI-H460 lung; 44% in the assay on HOP-92 NSCLC; 27.8% with NCI-H522 lung. Moreover, the growth in the assay with A549/ATCC NSCLC is 35.7%; with 786-0 renal, 57.3%; with DU-145 prostate, 27.8%; in the assay with K-562 leukemia, -52.5% (active); in the assay with MALME-3M melanoma it was -11.3% (active); in the assay on MDA-MB-231 breast, -18% (active). For the same compound, the growth is 50.8% in the assay on RXF 393 renal; 53.7% with SF-268 CNS; 76% in the assay with SF-295 CNS; 52.4% in the assay on SF-539 CNS; 82% with UACC-257 melanoma; -40.9% (active) with M14 melanoma. Moreover, in the assay with HCT-15 colon, the growth is -21.3% (active).
On to `O=C(/C=C/c1ccccc1)c1ccc(Nc2nc(NCCO)nc(Nc3ccc(Cl)cc3)n2)cc1`, for which the growth in the assay with NCI-H23 lung is 82.7%; in the assay on NCI-H322M lung, 91.6%; with HOP-62 NSCLC it was 93.2%; with NCI-H460 lung, 81%; in the assay on HOP-92 NSCLC, 96.2%; in the assay on NCI-H522 lung, 83.3%. For the same compound, the growth in the assay with A549/ATCC NSCLC was 64.6%; in the assay with 786-0 renal, 83.9%; in the assay on DU-145 prostate, 73.6%; in the assay on K-562 leukemia, 36.1%; in the assay with MALME-3M melanoma, 98.7%; with MDA-MB-231 breast, 71.4%. In addition, the growth was 73.2% in the assay on RXF 393 renal; 73.8% in the assay with SF-268 CNS; 96.1% in the assay with SF-295 CNS; 73% with SF-539 CNS; 94.7% in the assay with UACC-257 melanoma; 99.9% with M14 melanoma. The growth in the assay with HCT-15 colon was 8.55% (active).
Turning to `O=c1c2cccc(F)c2sc2c(N3CCNCC3)nc3ccccc3c12`, the growth in the assay on NCI-H23 lung is 51%; in the assay on NCI-H322M lung it was 37.9%; in the assay on HOP-62 NSCLC, 37.2%; in the assay with NCI-H460 lung, -77.2% (active); in the assay with HOP-92 NSCLC, 35.3%; in the assay on NCI-H522 lung, 48.6%. Moreover, the growth with A549/ATCC NSCLC was 21.8%; with 786-0 renal, 37%; with DU-145 prostate it was 22.3%; in the assay with K-562 leukemia, -42.1% (active); in the assay with MALME-3M melanoma it was 53.5%; with MDA-MB-231 breast, 34.6%. Further, the growth with RXF 393 renal was 42.4%; in the assay on SF-268 CNS it was 41.4%; in the assay on SF-295 CNS, 74.6%; with SF-539 CNS, 48.9%; in the assay with UACC-257 melanoma it was 8.99% (active); in the assay with M14 melanoma, -27.4% (active). The growth in the assay with HCT-15 colon was 5.87% (active).
Take `Cc1cccc2c(=O)c3c(sc12)c(NCCCNCCO)nc1ccccc13`: the growth is 55% in the assay with NCI-H23 lung; 63.3% in the assay with NCI-H322M lung; 41.6% with HOP-62 NSCLC; 19.3% in the assay with NCI-H460 lung; 29.4% with HOP-92 NSCLC; 58.6% with NCI-H522 lung. In addition, the growth was 39.4% with A549/ATCC NSCLC; 52.8% with 786-0 renal; 35% in the assay with DU-145 prostate; -51.3% (active) in the assay with K-562 leukemia; 26.9% with MALME-3M melanoma; -1.61% (active) with MDA-MB-231 breast. In addition, the growth was 43.3% in the assay with RXF 393 renal; 52.1% with SF-268 CNS; 74.7% in the assay on SF-295 CNS; 59.4% in the assay with SF-539 CNS; 91.6% in the assay on UACC-257 melanoma; 35.1% with M14 melanoma. Further, the growth in the assay with HCT-15 colon was 0.41% (active).
Turning to `O=c1oc2ccc(Br)cc2c(=O)n1-c1ccc(Br)cc1F`, the growth with NCI-H23 lung is -38.4% (active); with NCI-H322M lung, 2.56% (active); in the assay with HOP-62 NSCLC, -4.63% (active); in the assay on NCI-H460 lung, 1.55% (active); in the assay on HOP-92 NSCLC it was -13.7% (active); with NCI-H522 lung it was 6.36% (active). Also, the growth with A549/ATCC NSCLC is 13%; in the assay on 786-0 renal, 1.72% (active); with DU-145 prostate, 13.8%; with K-562 leukemia, 8.3% (active); with MALME-3M melanoma it was -28.4% (active); in the assay with MDA-MB-231 breast, -27.2% (active). In addition, the growth in the assay with RXF 393 renal is -11.5% (active); with SF-268 CNS, 12%; with SF-295 CNS it was -73.6% (active); in the assay with SF-539 CNS, -3.2% (active); in the assay with UACC-257 melanoma it was -15.1% (active); in the assay on M14 melanoma, -12.4% (active). In the assay on HCT-15 colon, the growth is 2.53% (active).
With `COc1ccc2occ(C3=C(c4c[nH]c5ccccc45)C(=O)NC3=O)c2c1`, the growth in the assay with NCI-H23 lung is 62.2%; in the assay on NCI-H322M lung, 79%; in the assay on HOP-62 NSCLC, 41.6%; with NCI-H460 lung, 22.5%; with HOP-92 NSCLC, 67.2%; with NCI-H522 lung, 33%. The growth is 40.8% in the assay on A549/ATCC NSCLC; 74.7% in the assay with 786-0 renal; 92.1% with DU-145 prostate; 21.6% with K-562 leukemia; 46.7% in the assay on MALME-3M melanoma; 28% in the assay with MDA-MB-231 breast. Also, the growth with RXF 393 renal is 34.5%; in the assay with SF-268 CNS, 52%; with SF-295 CNS it was 35.6%; in the assay with SF-539 CNS it was 51.8%; in the assay on UACC-257 melanoma, 76.3%; in the assay with M14 melanoma it was 27.3%. Also, in the assay on HCT-15 colon, the growth was 24.1%.
Regarding `COc1cc(CNC(=O)Cc2ccccc2)ccc1OCc1cn(-c2ccc(F)cc2)nn1`, the growth was 94.9% in the assay with NCI-H23 lung; 103% with NCI-H322M lung; 104% in the assay on HOP-62 NSCLC; 101% in the assay with NCI-H460 lung; 107% in the assay with HOP-92 NSCLC; 90.1% in the assay with NCI-H522 lung. In addition, the growth in the assay on A549/ATCC NSCLC is 97.5%; in the assay on 786-0 renal, 104%; in the assay with DU-145 prostate it was 108%; in the assay on K-562 leukemia it was 91.8%; in the assay on MALME-3M melanoma it was 114%; in the assay with MDA-MB-231 breast it was 89.5%. The growth with RXF 393 renal is 125%; in the assay on SF-268 CNS, 98.1%; in the assay with SF-295 CNS, 101%; in the assay with SF-539 CNS, 99.5%; in the assay with UACC-257 melanoma it was 97.7%; with M14 melanoma, 101%. In the assay on HCT-15 colon, the growth was 106%.
As to `CN(C)c1ccc(/C=C/c2ccnc3c(O)cccc23)cc1`, the growth was 34.8% with NCI-H23 lung; 28.7% in the assay on NCI-H322M lung; 0.902% (active) with NCI-H460 lung; 53.5% in the assay on HOP-92 NSCLC; -10.9% (active) in the assay on NCI-H522 lung; 3.5% (active) with A549/ATCC NSCLC. For the same compound, the growth in the assay on 786-0 renal is -10.5% (active); with COLO 205 colon, 99.7%; in the assay on DU-145 prostate it was 13.9%; in the assay with K-562 leukemia it was 5.89% (active); in the assay with MALME-3M melanoma, -2.62% (active); with MDA-MB-231 breast it was 36.5%. Further, the growth in the assay on RXF 393 renal was 36.1%; in the assay on SF-268 CNS, 12.5%; in the assay with SF-295 CNS, -8% (active); in the assay with SF-539 CNS, 2.91% (active); in the assay on UACC-257 melanoma, -15.5% (active); with M14 melanoma, -22.5% (active). Moreover, the growth in the assay on HCT-15 colon was 26.7%.
Regarding `O=C1OC(c2ccccc2)(c2ccccc2)c2ccsc21`, the growth with NCI-H23 lung was 113%; with NCI-H322M lung it was 90.7%; in the assay with NCI-H460 lung, 98.8%; with HOP-92 NSCLC it was 87.1%; in the assay on NCI-H522 lung it was 92.6%; with A549/ATCC NSCLC, 101%. Besides, the growth with 786-0 renal is 103%; in the assay with COLO 205 colon it was 121%; in the assay on DU-145 prostate, 104%; with K-562 leukemia it was 87%; in the assay with MALME-3M melanoma, 87.2%; in the assay with MDA-MB-231 breast, 100%. In addition, the growth with RXF 393 renal is 114%; with SF-268 CNS it was 97.3%; in the assay on SF-295 CNS, 97.2%; with SF-539 CNS, 98.9%; in the assay with UACC-257 melanoma, 103%; with M14 melanoma, 106%. Besides, the growth in the assay on HCT-15 colon is 95.2%.
